Results published in PubChem BioAssay (NCATS).
Results filed as inconclusive are left out. The source made the active and inactive calls. Calls follow the shape of the dose curve; as a rule, active = well fitted cell-killing curve with a large enough effect; inconclusive = small, poorly fitted or top-dose-only effect; inactive = flat fitted curve, though single readings scatter.

Columns and labels:
[1] = Cell Viability - LYMP2-013 (AID 970); also: series mostly up to about 92 µM; nearly all actives have a fitted effect of over 55% in size
Outline: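 In complete culture medium, human lymphoblastoid cells were dosed for 24 hr at 37 C, with tetraoctylammonium bromide (6.4pM to 92 uM) as positive control. Viability reflects luciferase-based ATP signal; AC50 derived from concentration-response curves.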

[2] = Cell Viability - LYMP2-015 (AID 971); also: nearly all actives have a fitted effect of over 55% in size
Outline: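 AC50 values reflect Hill-model fits of ATP-based luminescence (CellTiter-Glo) from a human lymphoblastoid line, 2500 cells/well, treated 24 hr at 37 C.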

[3] = Cell Viability - LYMP2-017 (AID 972); also: series mostly up to about 92 µM; nearly all actives have a fitted effect of over 55% in size
Outline: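 In this qHTS format, lymphoblastoid cells in complete medium receive test compound for a day at 37 C before ATP content is quantified by luciferase luminescence. Reported AC50 figures come from standard Hill-equation curve fitting.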

[4] = Cell Viability - LYMP2-023 (AID 975);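 also: cellular ATP measured by luciferase luminescence as viability proxy; series mostly up to about 92 µM; nearly all actives have a fitted effect of over 55% in size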
Outline: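 In this qHTS, ATP-based luciferase luminescence (CellTiter-Glo) is quantified in human lymphoblastoid cells after 24 hr compound treatment at 37 C; tetraoctylammonium bromide serves as positive control. Concentration-response curves are Hill-fitted to give AC50.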

[5] = Cell Viability - LYMP2-025 (AID 976); also: series mostly up to about 92 µM
Outline: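 Luminescent ATP readout after 24 hr treatment of a human lymphoblastoid line (LYMP2-025, 2500 cells/well, 37 C). Reagent developed 30 min at room temperature; AC50 fitted with the Hill equation.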

[6] = Cell Viability - LYMP2-002 (AID 977);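 also: series mostly up to about 92 µM; compound exposure lasted 24 h at 37 °C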
Outline: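 Human lymphoblastoid cells, 2500/well, complete medium; 5 h 37 C settle; compound 24 h 37 C; CellTiter-Glo, 30 min RT; luminescence. Decrease in ATP = cytotoxicity; AC50 via Hill equation.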

[7] = Cell Viability - LYMP2-006 (AID 978); also: series mostly up to about 92 µM; nearly all actives have a fitted effect of over 60% in size
Outline: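 qHTS, 1536-well; 2500 cells/well, 5 hr 37 C; cpd 24 hr 37 C; CellTiter-Glo 30 min RT; luminescence. Tetraoctylammonium bromide pos. ctrl. AC50 via Hill eqn.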

[8] = Cell Viability - LYMP2-007 (AID 979);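 also: cells exposed to compound for 24 h before reading; nearly all actives have a fitted effect of over 60% in size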
Outline: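 Measured via luciferase-based ATP quantitation: lymphoblastoid cells, 24 hr compound exposure at 37 C, AC50 from Hill fits.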

[9] = Cell Viability - LYMP2-008 (AID 980); also: nearly all actives have a fitted effect of over 60% in size
Outline: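 Measured: ATP-dependent luminescence, proportional to viable cell number, in human lymphoblastoid cells treated 24 hr with compound in complete culture medium. Values are AC50s from Hill-equation modelling of qHTS titrations.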

[10] = Cell Viability - LYMP2-010 (AID 981); also: nearly all actives have a fitted effect of over 55% in size
Outline: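 This 24 hr viability screen uses LYMP2-010 lymphoblastoid cells, quantifies ATP via luciferase luminescence, and derives AC50 from Hill fits of qHTS concentration-response data.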

[11] = Cell Viability - LYMP2-016 (AID 984); also: nearly all actives have a fitted effect of over 55% in size
Outline: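 qHTS, 1536-well: 2500 LYMP2-016 cells/well, 5 hr 37 C, compound added, 24 hr 37 C, CellTiter-Glo 30 min RT, luminescence. Tetraoctylammonium bromide positive control. AC50 via Hill fit.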

[12] = Cell Viability - LYMP2-018 (AID 985); also: nearly all actives have a fitted effect of over 50% in size
Outline: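 In this qHTS viability assay, cells are treated for 24 hr and cellular ATP is quantified by luciferase-based luminescence, with tetraoctylammonium bromide as positive control.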

[13] = Cell Viability - LYMP1-002 - Assay at 24 hr (AID 993)
Outline: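 Viability was judged from intracellular ATP using a luciferase read-out, following a 24-hour compound incubation at 37 C of lymphoblastoid cells seeded at 2500 per well. Concentration-response data were fitted to the Hill equation for AC50.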

[14] = Cell Viability - LYMP1-002 - Assay at 40 hr (AID 994); also: nearly all actives have a fitted effect of over 60% in size
Outline: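 Concentration-dependent ATP loss after 40 hr treatment at 37 C defined toxicity; AC50 values were obtained by fitting the standard Hill equation.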

Measured: Potency

O=C(O)c1cc(N=Nc2ccc([N+](=O)[O-])cc2)ccc1O
inactive: all assays above
